# Most compounds without a hit are left out; they make up all but 4.1% or so of the library.
# RecA splice inh: inhibitors of M. tuberculosis RecA intein splicing; cell-free RecA intein splicing, fluorescence; AID 2221; inhibition, % (test concentration not listed); 0.75% of 290,000 active; P9WHJ3; in the data active = inhibition above about 30%;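 also: 0% = vehicle wells and 100% = reference inhibitor control wells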
# Rv3671c inh: inhibits the M. tuberculosis serine protease Rv3671c. inhibition, % at 5.96 µM. 0.048% of 320,000 active. AID 2606; in the data active = inhibition above about 38%;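 also: extracellular domain of Rv3671c used as enzyme; 0% = enzyme with DMSO and 100% = no enzyme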
# Target sequence (P9WHR9 whole entry, looked up, the tested form may be a part): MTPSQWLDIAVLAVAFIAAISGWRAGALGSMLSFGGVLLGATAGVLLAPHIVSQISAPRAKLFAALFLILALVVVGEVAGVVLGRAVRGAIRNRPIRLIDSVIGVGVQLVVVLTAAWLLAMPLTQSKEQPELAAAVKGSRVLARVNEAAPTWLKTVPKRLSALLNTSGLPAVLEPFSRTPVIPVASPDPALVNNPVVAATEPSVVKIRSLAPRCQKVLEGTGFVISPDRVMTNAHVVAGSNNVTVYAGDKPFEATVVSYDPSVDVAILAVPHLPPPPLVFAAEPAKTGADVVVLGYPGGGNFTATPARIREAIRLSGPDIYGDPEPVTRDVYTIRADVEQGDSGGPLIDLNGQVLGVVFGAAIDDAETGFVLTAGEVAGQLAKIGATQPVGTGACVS
# GDH-TPI inh: counter-screen for M. tuberculosis FBA inhibitors: GDH-TPI coupled enzymes; GDH-TPI coupled enzyme counterscreen, NADH absorbance; inhibition, % at 4.8 µM; 1.2% of 360,000 active; in the data active = inhibition above about 30%;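 also: 0% = DMSO wells and 100% = wells lacking the enzyme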
# Vc quorum ag: quorum light induction in luxS cqsA deficient V. cholerae; V. cholerae BH1578 lux reporter, luminescence, 6 h; activation, % at 18.7 µM; 0.16% of 350,000 active; AID 588436; in the data active = activation mostly above about 9.7%, no sharp cut-off
# Mtb UGM inh: Mtb UDP-galactopyranose mutase inhibition; P9WIQ1; 0.06% of 320,000 active; AID 504406; purified UGM, fluorescence polarization probe displacement; inhibition, % at 10 µM; in the data active = inhibition above about 10%, passing the limit was not always enough
# FBA Mtb inh: Mtb fructose-bisphosphate aldolase inhibition. 2.3% of 360,000 active. inhibition, % at 1 µM. purified M. tuberculosis FBA, fluorescence read-out. AID 588726. P9WQA3; in the data active = inhibition above about 27%;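 also: 0% = vehicle and 100% = reference inhibitor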
# Starred values were filed as active, the others as inactive; i = inactive; · = no result given; + = active, no number.
SMILES,RecA splice inh,Rv3671c inh,GDH-TPI inh,Vc quorum ag,Mtb UGM inh,FBA Mtb inh
O=c1ccc2ccc(O[C@@H]3O[C@H](CO)[C@@H](O)[C@H](O)[C@H]3O)c(O)c2o1,·,-3.2,26.1,-0.4,1.9,6.3
c1coc(-c2cc3nc(NC4CCCCC4)ccn3n2)c1,·,·,-1.8,0.5,·,23.9
CNC(=S)N/N=C/c1ccc(-c2ccc(Cl)c([N+](=O)[O-])c2)o1,0.6,-6.5,22.7,-0.4,-0.5,-2.5
CCOc1ccccc1/C=N/Nc1ccnc(=O)[nH]1,-1.5,·,25.6,-0.8,1.0,-0.8
COc1ccc2cc3cc(C(=O)NC(C)C)oc3nc2c1,-1.9,1.3,31.5*,i,0.5,+
COc1ccc(-c2ccnc3ncnn23)cc1,1.0,17.6,13.3,i,1.6,+
COC(=O)c1c(NC(=O)/C=C/C(=O)O)sc(C)c1-c1ccc(C)cc1,43.4*,-4.4,11.0,-0.2,-1.5,0.7
CCN(CC)C(=O)C1=C(C)N(CCC2=CCCCC2)C(=O)C(CC(=O)NCc2cccs2)C1 (centres undefined),·,·,-6.6,-0.4,·,0.3
CCOc1ccc(CCNC(=O)COC(=O)Cc2c[nH]c3ccccc23)cc1OCC,1.2,-5.0,7.3,-1.2,1.9,-2.1
N#C/C(=C\c1ccc(O)c(O)c1)C(=O)c1ccc(O)c(O)c1,·,2.4,46.1*,-5.8,0.6,-7.0
CN(C)c1ccc(C(=O)OCC(=O)c2ccc[nH]2)cc1,·,-3.4,30.8*,1.6,4.5,0.9
COc1ccc(-c2cc(C(=O)NCCN3CCOCC3)c3ccccc3n2)cc1OC,-1.0,-8.7,15.6,i,-2.9,0.2
CCCCn1c(N)c(N(CCOC)C(=O)c2ccc(F)c(S(=O)(=O)N3CCOCC3)c2)c(=O)[nH]c1=O,-3.1,0.0,7.3,i,1.3,3.3
COc1cc(OC)cc(C2C(C#N)=C(N)Oc3n[nH]c(-c4cccnc4)c32)c1 (centres undefined),49.8*,-15.6,-2.8,i,2.0,-1.6
COc1ccc(N2CCN(c3oc(-c4ccc(OC)c(OC)c4)nc3C#N)CC2)cc1,0.5,-3.4,-9.1,-0.2,0.3,-1.2
O=c1[nH]cnc2cc(-c3ccccc3)sc12,10.2,-6.0,9.7,-0.2,-2.5,1.6
COc1ccc(OC)c(CNC(=O)CCn2c(=O)c3cccn3c3ccc(F)cc32)c1,-0.5,9.8,-5.2,i,2.7,-5.8
Nc1ccc2c(C(F)(F)F)cc(C(F)(F)F)nc2n1,-5.2,-0.1,11.9,1.1,0.4,+
COc1ccc(C2=NN(c3ccc(C=O)cc3)C(c3ccccc3)C2)cc1 (centres undefined),-70.4,7.0,·,·,-3.9,·
CN(C)c1ccc(/C=N/n2c(-c3ccccc3Br)n[nH]c2=S)cc1,-1.3,6.9,53.7*,0.2,1.0,0.0
CCc1ccc(/C=C2\Oc3c(ccc(O)c3CN3CCN(CCO)CC3)C2=O)cc1,-5.1,0.6,35.4*,i,2.3,-3.2
COc1cc2c(C#N)c(N3CCOCC3)nc(N)c2c(N)n1,1.6,-0.6,7.7,0.1,-2.4,31.6*
COc1ccc(C(=O)n2nnc3ccccc32)cc1OC,·,1.7,4.7,-0.3,3.3,1.8
CN(C)c1ccc(C=Nc2ccccc2C(N)=O)cc1,·,-12.0,38.3*,·,4.0,5.5
Cc1ccc(NC(=O)CSCC(=O)OCc2cc(=O)oc3cc(O)ccc23)c(C)c1,-27.5,-7.4,11.8,-14.3,-0.7,118.5*
SMILES,RecA splice inh,Rv3671c inh,GDH-TPI inh,Vc quorum ag,Mtb UGM inh,FBA Mtb inh
N#C/C(=C/c1ccc(CNS(=O)(=O)c2ccccc2)o1)C(N)=O,2.6,0.3,36.7*,-0.6,0.4,-0.9
COC(=O)c1ccc(C(=O)OC)c(NC(=S)N2CCOCC2)c1,-1.9,-13.9,-1.9,-0.2,-0.3,26.3
COc1ccc(NC(=S)NC(NC(=O)c2ccccc2Cl)C(Cl)(Cl)Cl)c([N+](=O)[O-])c1 (centres undefined),4.9,-11.8,8.2,1.6,1.9,-2.7
Cc1ccc(C2(C)NC(=O)N(CC(=O)Nc3ccccc3N3CCCC3)C2=O)cc1 (centres undefined),10.5,-4.2,0.7,i,-0.2,-2.1
Cc1c(C)c2ccc(OCC(=O)N3CCC(C(=O)O)(c4ccccc4)CC3)cc2oc1=O,·,8.0,13.7,-0.4,1.0,140.5*
COCc1[nH]nc2c1C(c1cc(OC)c(O)c(OC)c1)C(C#N)=C(N)O2 (centres undefined),-4.1,-1.6,4.6,0.1,-2.6,-1.7
CC(C)N1CCC(=NNC(=O)c2ccccc2[N+](=O)[O-])CC1,-3.7,2.2,2.9,-0.4,-0.2,+
Cc1cccn2c(=O)c(C=C(C#N)C#N)c(N3CCN(c4cccc(Cl)c4)CC3)nc12,-1.4,-16.5,3.8,i,4.0,4.8
CC[n+]1c(/C=C/N(C)c2ccccc2)oc2ccc(F)cc21,21.3,-40.2,41.5*,-2.8,1.4,-1.3
O=C(N/C(=C/c1cccs1)c1nc2ccccc2[nH]1)c1ccccc1,0.0,5.3,32.8*,·,0.2,-1.1
COc1ccc(-c2cc(C(=O)c3c(N)n(C)c(=O)n(C)c3=O)c3ccccc3n2)cc1,0.9,1.2,35.4*,-0.4,-2.0,5.7
O=C(Cc1ccccc1)NC1CCCCC1,·,·,-2.1,-0.3,·,1.0
C=CCN1C(=NC(=O)COc2ccc(Cl)cc2)SC2CS(=O)(=O)CC21 (centres undefined),-2.3,2.1,-9.0,-0.3,0.7,0.4
N#CCC(=O)N/N=C/c1c(-c2ccccc2)n(-c2ccccc2)c2ccccc12,-0.4,-4.2,10.3,-0.5,2.5,-2.8
CCc1cc(=O)oc2c(CNCc3ccccc3F)c(O)c(Cl)cc12,-36.5,-4.5,22.9,1.2,-0.9,+
CCN(CC)c1ccc2c(c1)C(=O)N(C)C2=O,-6.1,-2.4,5.6,·,0.3,-7.5
CCOC(=O)c1ccc2[nH]c(C)c(C)c2c1,-5.0,7.0,6.3,·,2.9,0.6
Cc1ccc(S(=O)(=O)N2CCN(C(=O)CN3C(=O)c4ccc([N+](=O)[O-])cc4C3=O)CC2)cc1C,·,0.5,0.0,i,-1.0,-1.1
CCCN(CCC)C1=CC(=[N+]2CCCC2)CC(C)(C)C1,1.7,2.2,45.9*,-0.2,-1.3,-3.5
O=C(Nc1sc(-c2ccccc2)cc1C(=O)O)c1ccccc1,-1.3,12.6,34.6*,-0.4,0.2,11.4
CCOC(=O)N1CCN(Cc2nnc(-c3cccc(Br)c3)o2)CC1,0.4,-3.2,-2.6,1.8,0.5,0.5
Cc1cc(=O)oc2c(CN3CCCC3)c(O)c(Cl)cc12,-106.5,1.2,5.6,-0.9,1.8,+
CC1CCCCC12NC(=O)N(CC(=O)OCc1ccc(Br)cc1)C2=O (centres undefined),·,0.6,-3.9,-5.7,6.4,-2.5
O=C(COC(=O)c1ccccn1)NCCc1ccc(Cl)cc1,·,4.0,8.8,i,-3.1,3.1

# Compound activity (PubChem)
